Assay results from PubChem BioAssay (NCATS).
Results filed as inconclusive are left out. Active and inactive are the calls of the source. Unless noted, calls follow the shape of the dose curve; as a rule, active = well fitted cell-killing curve with a large enough effect; inconclusive = small, poorly fitted or top-dose-only effect; inactive = flat fitted curve, though single readings scatter.

Assays:
[1] = Cell Viability - LYMP2-025 (AID 976); also: potency is read from the fitted curve at half-maximal effect
Method in brief: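 CellTiter-Glo luminescence (cellular ATP) after 24 h compound exposure at 37 C; LYMP2-025 human lymphoblastoid cells, 2500/well, complete medium. Tetraoctylammonium bromide positive control. AC50 by Hill equation fit of qHTS concentration-response.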

[2] = Cell Viability - LYMP2-002 (AID 977);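 also: series mostly up to about 92 µM; plate controls were DMSO only for no effect and 92 µM tetraoctylammonium bromide for full effect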
Method in brief: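 Human lymphoblastoid cells, 2500/well, complete medium; 5 h 37 C settle; compound 24 h 37 C; CellTiter-Glo, 30 min RT; luminescence. Decrease in ATP = cytotoxicity; AC50 via Hill equation.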

[3] = Cell Viability - LYMP2-006 (AID 978);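 also: series mostly up to about 92 µM; cells exposed to compound for 24 hours; % is scaled to controls: 0 for no effect and ±100 for the full control effect; nearly all actives have a fitted effect of over 60% in size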
Method in brief: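 qHTS, 1536-well; 2500 cells/well, 5 hr 37 C; cpd 24 hr 37 C; CellTiter-Glo 30 min RT; luminescence. Tetraoctylammonium bromide pos. ctrl. AC50 via Hill eqn.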

[4] = Cell Viability - LYMP2-008 (AID 980); also: % is scaled to controls: 0 for no effect and ±100 for the full control effect; nearly all actives have a fitted effect of over 60% in size
Method in brief: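 Luminescent ATP read-out (CellTiter-Glo, 30 min RT) after 24 hr compound exposure at 37 C of human lymphoblastoid cells in complete medium. Decrease in ATP taken as cytotoxicity; AC50 derived by standard Hill fit of qHTS concentration-response data.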

[5] = Cell Viability - LYMP2-010 (AID 981);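 also: cells exposed to compound for 24 hours at 37 °C; % is scaled to controls: 0 for no effect and ±100 for the full control effect; nearly all actives have a fitted effect of over 55% in size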
Method in brief: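 qHTS cytotoxicity, 1536-well: 2500 cells/well, 5 hr settle, 24 hr compound at 37 C, CellTiter-Glo 30 min RT, luminescence read. Decrease in ATP = toxicity; AC50 via standard Hill equation. Positive control tetraoctylammonium bromide.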

[6] = Cell Viability - LYMP2-012 (AID 982);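 also: cellular ATP by luciferase luminescence where a drop means cytotoxicity; cells exposed to compound for one day before reading; 0% = DMSO only and full loss = 92 µM tetraoctylammonium bromide; nearly all actives have a fitted effect of over 55% in size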
[7] = Cell Viability - LYMP2-014 (AID 983);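 also: series mostly up to about 92 µM; plate controls were DMSO only for no effect and 92 µM tetraoctylammonium bromide for full effect; nearly all actives have a fitted effect of over 50% in size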
Method in brief: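 2500 cells/well, 5 hr 37 C; cpd 24 hr 37 C, complete medium; CellTiter-Glo 30 min RT, luminescence; ATP loss = toxicity; AC50 via Hill eqn; tetraoctylammonium bromide positive control.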

[8] = Cell Viability - LYMP2-020 (AID 986);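 also: series mostly up to about 92 µM; plate controls were DMSO only for no effect and tetraoctylammonium bromide at 92 µM for full effect; nearly all actives have a fitted effect of over 55% in size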
Method in brief: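 qHTS, 2500 cells/well; 5 hr then 24 hr compound exposure, 37 C; CellTiter-Glo luminescence after 30 min RT; ATP decrease taken as cytotoxicity; AC50 via Hill equation; tetraoctylammonium bromide positive control.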

[9] = Cell Viability - LYMP2-022 (AID 987);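 also: 0% = DMSO alone and full effect = tetraoctylammonium bromide at 92 µM; nearly all actives have a fitted effect of over 55% in size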
Method in brief: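 Luminescent ATP read-out (CellTiter-Glo, 30 min, RT) after 24 hr, 37 C compound exposure of 2500 human lymphoblastoid cells/well in complete medium. Cytotoxicity taken as concentration-dependent ATP loss; AC50 from standard Hill equation.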

[10] = Cell Viability - LYMP2-024 (AID 988);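 also: plate controls were DMSO only for no effect and 92 µM tetraoctylammonium bromide for full effect; nearly all actives have a fitted effect of over 60% in size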
Method in brief: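 ATP-based luminescence (CellTiter-Glo, 30 min RT) after 24 h compound exposure at 37 C of 2500 lymphoblastoid cells/well; decrease in ATP taken as cytotoxicity. qHTS concentration-response fitted to standard Hill equation for AC50.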

[11] = Cell Viability - LYMP2-026 (AID 989); also: % is scaled to controls: 0 for no effect and ±100 for the full control effect; nearly all actives have a fitted effect of over 50% in size
Method in brief: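 qHTS cytotoxicity: 2500 cells/well, 5 hr 37 C, compound 24 hr 37 C, CellTiter-Glo 30 min RT, luminescence. Tetraoctylammonium bromide positive control. AC50 via standard Hill fit.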

[12] = Cell Viability - LYMP1-002 - Assay at 24 hr (AID 993); also: % is scaled to controls: 0 for no effect and ±100 for the full control effect
Method in brief: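 CellTiter-Glo luminescence (intracellular ATP) after 24 h compound exposure, 37 C, in LYMP1-002 human lymphoblastoid cells; decreased ATP taken as cytotoxicity. AC50 from standard Hill fit of concentration-response curves.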

[13] = Cell Viability - LYMP1-002 - Assay at 40 hr (AID 994);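 also: 0% = DMSO only and full inhibition = 92 µM tetraoctylammonium bromide; nearly all actives have a fitted effect of over 60% in size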
Method in brief: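 qHTS cytotoxicity; 2500 cells/well, 5 hr 37 C settle, compound 40 hr 37 C. CellTiter-Glo, 30 min RT, luminescence (ATP). Concentration-response, Hill fit → AC50. Pos. ctrl tetraoctylammonium bromide.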

[14] = qHTS Assay for Identification of Small Molecule Inducers of Hypoxia Response (AID 2120; active = well fitted curve in the direction sought with a large enough effect in the signal ratio, with a control signal flat, not every such curve was filed as active; the % refers to the signal ratio; also: 0% is about no effect)
Method in brief: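 Read-out: CCF4 FRET emission ratio 460nm/530nm (excitation 405nm), converted to %Activity, with AC50 fitted across a compound titration. ME-180 cells carried an HRE-driven beta-lactamase reporter; compound exposure 17 h, 37 degrees C.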

[15] = target: Estrogen receptor (Homo sapiens) (UniProt P03372); test: qHTS assay for small molecule antagonists of estrogen receptor alpha signaling (AID 588513; active = well fitted curve in the direction sought with a large enough effect in the signal ratio, with a control signal flat, not every such curve was filed as active; the % refers to the signal ratio; also: % is scaled to controls: 0 for no effect and ±100 for the full control effect)
Method in brief: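 Beta-lactamase reporter, antagonist mode, HEK 293 GripTite cells; 0.5nM E2 stimulus, 18 h, 37 C; CCF4 dye 2 h RT; fluorescence. IC50 and efficacy from Hill fits, normalized to E2 and DMSO.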

[16] = target: Estrogen receptor (Homo sapiens) (UniProt P03372); test: qHTS assay for small molecule agonists of estrogen receptor alpha signaling (AID 588514; calls by dose curve;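 also: 0% = vehicle only and 100% = reference agonist; nearly all actives have a fitted effect of over 70% in size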)
Method in brief: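 Read-out: CCF4 fluorescence from a beta-lactamase reporter in ER-alpha-UAS-bla HEK 293 cells after 18 hrs of compound exposure at 37 C. Normalized to 20 nM 17-beta-estradiol (100%) and DMSO (0%).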

[17] = Cell Viability - LYMP2-007 (AID 979)
Method in brief: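 qHTS cytotoxicity: 2500 cells/well, 5 hr 37 C settle, compound 24 hr 37 C, CellTiter-Glo 30 min RT, luminescence. Decrease in ATP = toxicity. AC50 by standard Hill equation; tetraoctylammonium bromide positive control.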

[18] = Cell Viability - LYMP2-016 (AID 984)
Method in brief: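 qHTS, 1536-well: 2500 LYMP2-016 cells/well, 5 hr 37 C, compound added, 24 hr 37 C, CellTiter-Glo 30 min RT, luminescence. Tetraoctylammonium bromide positive control. AC50 via Hill fit.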

[19] = Cell Viability - LYMP2-018 (AID 985);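 also: plate controls were DMSO only for no effect and tetraoctylammonium bromide at 92 µM for full effect; nearly all actives have a fitted effect of over 50% in size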
Method in brief: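 2500 cells/well; 5 hr 37 C; cmpd 24 hr 37 C, complete medium; CellTiter-Glo 30 min RT; luminescence. Tetraoctylammonium bromide positive control. AC50 via Hill fit.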

[20] = target: Androgen receptor (Homo sapiens) (UniProt P10275); test: qHTS assay for small molecule agonists of androgen receptor signaling (AID 588515; active = well fitted curve in the direction sought with a large enough effect in the signal ratio, with a control signal flat; the % refers to the signal ratio; also: % is scaled to controls: 0 for no effect and ±100 for the full control effect); conditions: AR-UAS-bla HEK293, beta-lactamase ratio, agonist 16 h; active compounds read high
Method in brief: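 Stimulation of an AR-responsive β-lactamase reporter in GripTite HEK293 cells was measured after 16 h compound exposure at 37 °C, via CCF4 fluorescence after 2 h RT. EC50 from Hill fits, normalized to R1881 at 30 nM.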

Sequence of Estrogen receptor (Homo sapiens) (P03372 whole entry, looked up): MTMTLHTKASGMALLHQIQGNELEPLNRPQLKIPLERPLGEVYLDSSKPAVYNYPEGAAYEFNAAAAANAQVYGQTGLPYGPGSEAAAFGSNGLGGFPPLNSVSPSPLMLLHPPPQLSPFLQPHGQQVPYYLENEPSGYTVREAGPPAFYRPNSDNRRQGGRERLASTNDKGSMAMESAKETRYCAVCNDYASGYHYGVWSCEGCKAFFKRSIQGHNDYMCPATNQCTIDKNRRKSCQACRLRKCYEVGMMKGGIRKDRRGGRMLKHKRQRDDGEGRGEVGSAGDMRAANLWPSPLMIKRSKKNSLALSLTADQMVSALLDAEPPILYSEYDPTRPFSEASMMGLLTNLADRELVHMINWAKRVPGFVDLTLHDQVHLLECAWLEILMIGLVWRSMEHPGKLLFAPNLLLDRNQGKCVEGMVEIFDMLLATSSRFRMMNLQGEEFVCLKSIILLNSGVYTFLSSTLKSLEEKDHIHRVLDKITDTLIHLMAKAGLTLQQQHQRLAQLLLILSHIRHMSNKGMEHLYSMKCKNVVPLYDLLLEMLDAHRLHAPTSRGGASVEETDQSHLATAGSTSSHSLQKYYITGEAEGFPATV
Sequence of Androgen receptor (Homo sapiens) (P10275 whole entry, looked up): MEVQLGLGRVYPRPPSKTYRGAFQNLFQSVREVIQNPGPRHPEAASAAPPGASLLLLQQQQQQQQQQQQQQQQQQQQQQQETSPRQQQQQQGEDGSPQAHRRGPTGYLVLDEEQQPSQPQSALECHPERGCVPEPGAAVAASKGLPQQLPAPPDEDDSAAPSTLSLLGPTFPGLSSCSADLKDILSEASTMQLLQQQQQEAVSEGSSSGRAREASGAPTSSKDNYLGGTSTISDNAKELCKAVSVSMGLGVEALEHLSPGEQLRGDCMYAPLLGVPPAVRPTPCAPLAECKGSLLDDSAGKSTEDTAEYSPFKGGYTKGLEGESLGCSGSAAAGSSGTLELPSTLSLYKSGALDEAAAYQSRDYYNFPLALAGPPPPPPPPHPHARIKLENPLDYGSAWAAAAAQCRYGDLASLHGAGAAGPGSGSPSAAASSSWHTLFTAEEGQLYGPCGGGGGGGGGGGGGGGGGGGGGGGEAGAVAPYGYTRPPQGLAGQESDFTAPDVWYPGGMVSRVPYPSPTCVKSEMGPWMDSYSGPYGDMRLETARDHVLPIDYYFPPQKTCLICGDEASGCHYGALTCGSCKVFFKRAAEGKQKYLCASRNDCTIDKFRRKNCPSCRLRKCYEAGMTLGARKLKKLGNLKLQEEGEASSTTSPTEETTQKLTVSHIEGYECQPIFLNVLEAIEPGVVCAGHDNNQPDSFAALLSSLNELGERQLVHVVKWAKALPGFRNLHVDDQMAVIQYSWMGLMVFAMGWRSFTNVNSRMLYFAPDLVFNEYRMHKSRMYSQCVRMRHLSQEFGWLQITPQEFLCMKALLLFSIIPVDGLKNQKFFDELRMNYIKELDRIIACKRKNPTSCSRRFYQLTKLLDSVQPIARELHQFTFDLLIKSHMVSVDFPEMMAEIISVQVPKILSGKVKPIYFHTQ

c1ccc2c(c1)Oc1ccccc1S2
active: Potency [1] 1 nM
inactive: Potency [2] | Potency [3] | Potency [4] | Potency [5] | Potency [6] | Potency [7] | Potency [8] | Potency [9] | Potency [10] | outcome [11] | Potency [12] | Potency [13] | outcome [14] | outcome [15] | Potency [16]

Cc1nc2ccc(Cl)cc2[nH]1
inactive: Potency [1] | Potency [2] | Potency [17] | Potency [4] | Potency [5] | Potency [6] | Potency [7] | Potency [18] | Potency [19] | Potency [8] | Potency [9] | Potency [10] | outcome [11] | Potency [12] | Potency [13] | outcome [14] | outcome [15] | Potency [16]

C[C@@H]1CC2(OC[C@]3(C)O[C@H]23)O[C@H]2C[C@@]3(C)[C@@H]4CC[C@H]5C(C)(C)C(O[C@@H]6OC[C@@H](O)[C@H](O)[C@H]6O)CC[C@@]56C[C@@]46CC[C@]3(C)[C@@H]12 (some centres undefined)
inactive: Potency [1] | Potency [2] | Potency [3] | Potency [4] | Potency [6] | Potency [7] | Potency [18] | Potency [19] | Potency [9] | Potency [10] | outcome [11] | Potency [12] | Potency [13] | outcome [14] | Potency [16]

CCCCC(CC)COCC1CO1 (centres undefined)
inactive: Potency [1] | Potency [2] | Potency [4] | Potency [5] | Potency [6] | Potency [7] | Potency [18] | Potency [19] | Potency [8] | Potency [9] | Potency [10] | outcome [11] | Potency [12] | Potency [13] | outcome [14] | outcome [15] | Potency [16]

CC(C)N=C=NC(C)C
inactive: Potency [1] | Potency [2] | Potency [4] | Potency [5] | Potency [6] | Potency [7] | Potency [18] | Potency [19] | Potency [8] | Potency [9] | Potency [10] | outcome [11] | Potency [13] | outcome [14] | outcome [15] | Potency [16]

O=C(O)c1ccccc1C(=O)O
inactive: Potency [1] | Potency [2] | Potency [3] | Potency [17] | Potency [4] | Potency [5] | Potency [6] | Potency [7] | Potency [18] | Potency [19] | Potency [8] | Potency [9] | Potency [10] | outcome [11] | Potency [13] | outcome [14] | Potency [16]

CC(=C/C=C/C(C)=C/C=C/C=C(C)/C=C/C=C(C)/C=C/C(=O)O)/C=C/C(=O)O
inactive: Potency [1] | Potency [2] | Potency [3] | Potency [17] | Potency [5] | Potency [6] | Potency [7] | Potency [18] | Potency [19] | Potency [8] | Potency [9] | Potency [10] | outcome [11] | Potency [12] | Potency [13] | outcome [14] | outcome [15] | activation [20] 17%

Cc1cccc2sc(N)nc12
inactive: Potency [1] | Potency [2] | Potency [3] | Potency [17] | Potency [4] | Potency [5] | Potency [7] | Potency [18] | Potency [19] | Potency [8] | Potency [9] | Potency [10] | outcome [11] | Potency [12] | Potency [13] | outcome [14] | outcome [15]

C/C=C(/C)C#N
inactive: Potency [1] | Potency [2] | Potency [17] | Potency [4] | Potency [5] | Potency [7] | Potency [8] | Potency [9] | Potency [10] | outcome [11] | Potency [12] | Potency [13] | outcome [14] | outcome [15] | Potency [16]
